In ChEMBL document CHEMBL3988442, “University of Dundee, Small-Polar-MMV Screening Library” (2021):
In all, about 48,000 compounds went through this assay and about 13,000 (27%) showed an effect of 50% or more. Some of the results follow.

Test system: Wolbachia pipientis
Assay: Anti-Wolbachia Cell-Based Screen
Assay type: functional
Design: scale not given: in the data most compounds retested in dose-response had high values
Details: 5 µM

First: CCn1c(CN(C)C)nnc1C1CCN(Cc2cccc(C#N)c2)CC1
Second: CC(C)=CCCC(C)CN1CCC(n2cc(CO)nn2)CC1 (stereo not drawn)
The “Percent Effect” value of the first is higher: -18.18% for the first, -18.32% for the second.

Going from `COc1cccc(CNC(=O)CC2CSc3nc(C)c(C)c(=O)n32)c1` (stereo not drawn) to `COc1cccc(CNC(=O)CC2CSc3ncc(C)c(=O)n32)c1` (stereo not drawn), the “Percent Effect” value falls from 131.7% to 19.59%.

First: CC(=O)NC[C@@H]1C=C(C)[C@H](CC(=O)NCc2cccnc2)C[C@H]1C(C)C
Second: Cc1cnc2n(c1=O)C(CC(=O)NCc1cccnc1)CS2 (stereo not drawn)
The “Percent Effect” value of the first is lower: -8.421% for the first, 115% for the second.

Going from `O=C(NCc1cccnc1)N1CCSCC1CCO` (stereo not drawn) to `O=C(NCc1ccncc1)N1CCSCC1c1ccc(Cl)cc1` (stereo not drawn), the “Percent Effect” value rises from -15.06% to -11.62%.

First: O=C(Cn1nc(-c2ccc(F)cc2)oc1=O)NCc1ccc(F)cc1
Second: Cc1cnc2n(c1=O)C(CC(=O)NCc1ccc(F)cc1)CS2 (stereo not drawn)
The “Percent Effect” value of the first is lower: -3.011% for the first, 120.7% for the second.

First: Cc1nsc(N2CCN(CC(=O)NCc3ccc(F)cc3)CC2)n1
Second: Cc1cnc2n(c1=O)C(CC(=O)NCc1ccc(Cl)cc1)CS2 (stereo not drawn)
The “Percent Effect” value of the first is lower: -5.243% for the first, 120.8% for the second.

Compared with `Cc1cc(=O)n2c(n1)SCC2CC(=O)NCc1cc(-c2ccco2)on1` (stereo not drawn), `Cc1cnc2n(c1=O)C(CC(=O)NCc1ccccc1Cl)CS2` (stereo not drawn) is higher in “Percent Effect” value: 1.39% for the first, 121.9% for the second.

Compared with `Cc1ccc(CNC(=O)CC2C(=O)NCCN2Cc2ccccc2C)s1` (stereo not drawn), `Cc1ccc(CN2CCC3(CC2)NC(=O)CC3c2ccccc2)s1.O=C(O)C(F)(F)F` (stereo not drawn) is higher in “Percent Effect” value: 4.539% for the first, 95.7% for the second.

Compared with `Cc1cnc2n(c1=O)CC(C(=O)Nc1ccccc1Cl)CS2` (stereo not drawn), `CCNc1cc2c(nn1)CCN(C(=O)C1Cc3ccccc3S1)C2` (stereo not drawn) is lower in “Percent Effect” value: -3.995% for the first, -4.507% for the second.

Compared with `Cc1cc(-c2ccncc2)ccc1OCC(N)=O`, `Cc1ccc2nc3n(c2c1)[C@@H](CNC(=O)c1ccncc1)COC3` is lower in “Percent Effect” value: -1.496% for the first, -11.4% for the second.

Compared with `CC(C)c1cc(C(=O)N2CCN(CC3CC3)[C@@H]3CS(=O)(=O)C[C@@H]32)no1`, `CCc1nccn1CC(=O)N1C[C@H]2CC[C@@H]1CN(C(=O)N(C)C)C2` is higher in “Percent Effect” value: 5.38% for the first, 6.839% for the second.

First: Cc1cnn(CCC(=O)Nc2ccc(F)cc2OCC2CC2)c1
Second: Cc1cc(CNC(=O)CC2CN(C(=O)OC(C)(C)C)C2)ccc1F
The “Percent Effect” value of the first is higher: -3.72% for the first, -41.83% for the second.

First: CCN1CC(C(=O)N2CCN(CCn3cccc3)CC2)CC1=O (stereo not drawn)
Second: CN1C(=O)CC(c2cnn(C)c2)C12CCN(C(=O)c1ccc[nH]1)CC2 (stereo not drawn)
The “Percent Effect” value of the first is higher: -5.842% for the first, -12.5% for the second.

Going from `CCNc1cc2c(nn1)CCN(C(=O)Cc1ccc(C)s1)C2` to `CCNc1cc2c(nn1)CCN(C(=O)Cc1ccc3c(c1)CCO3)C2`, the “Percent Effect” value falls from 107.9% to -18.57%.

First: CCNc1cc2c(nn1)CCN(C(=O)Cc1c(C)nn(C)c1C)C2
Second: CCNc1cc2c(nn1)CCN(C(=O)CC1CCCCC1)C2
The “Percent Effect” value of the first is higher: 126.1% for the first, -4.667% for the second.

Going from `CCNc1cc2c(nn1)CCN(C(=O)C1COc3ccccc3C1)C2` (stereo not drawn) to `CCCc1cc(C(=O)N2Cc3ccccc3C2)[nH]n1`, the “Percent Effect” value rises from 3.402% to 5.853%.

Compared with `c1cc(-c2nc3c(c(NCCn4ccnn4)n2)CCNCC3)ccn1`, `O=C(O)C(F)(F)F.O=C(O)C(F)(F)F.O=C1NC2(CCN(Cc3nccs3)CC2)CC1c1ccncc1` (stereo not drawn) is lower in “Percent Effect” value: -0.7039% for the first, -14.31% for the second.

Compared with `Cc1ccc(CN2CCC3(CC2)C(=O)N(CCO)CCN3C)o1.O=C(O)C(F)(F)F.O=C(O)C(F)(F)F`, `CCN1CCN(C)C2(CCN(Cc3ccc(C)o3)CC2)C1=O.O=C(O)C(F)(F)F.O=C(O)C(F)(F)F` is lower in “Percent Effect” value: 5.189% for the first, -15.65% for the second.

First: COCCN1CCC2(CCN(Cc3nccs3)CC2)C1=O
Second: Cn1cc(C2CC(=O)NC23CCN(Cc2nccs2)CC3)cn1 (stereo not drawn)
The “Percent Effect” value of the first is lower: -0.9039% for the first, 86.17% for the second.

Compared with `Cc1ccc(CN2CCCC3(CCC(=O)N3)CC2)s1.O=C(O)C(F)(F)F` (stereo not drawn), `O=C(O)C(F)(F)F.O=C1CC(c2ccccc2)C2(CCN(Cc3nccs3)CC2)N1` (stereo not drawn) is higher in “Percent Effect” value: 3.95% for the first, 100.6% for the second.

Going from `Cc1ccc(CN2CCC3(CC2)C(c2ccccc2)CC(=O)N3C)o1.O=C(O)C(F)(F)F` (stereo not drawn) to `Cc1noc(C)c1CN1CCC2(CC1)C(c1ccccc1)CC(=O)N2C.O=C(O)C(F)(F)F` (stereo not drawn), the “Percent Effect” value falls from 104.4% to 90.48%.

Compared with `Cc1noc(C)c1CN1CCC2(CC1)CC(Oc1cccnc1)C2.O=C(O)C(F)(F)F.O=C(O)C(F)(F)F`, `Cc1noc(C)c1CN1CCC2(CC1)C(c1cnn(C)c1)CC(=O)N2C.O=C(O)C(F)(F)F` (stereo not drawn) is higher in “Percent Effect” value: 7.225% for the first, 113.4% for the second.

Going from `Cn1cc(C2CC(=O)NC23CCN(c2ncc(F)cn2)CC3)cn1` (stereo not drawn) to `Cc1noc(C)c1CN1CCC2(CC1)NC(=O)CC2c1cnn(C)c1` (stereo not drawn), the “Percent Effect” value rises from -28.26% to 100%.

Going from `Cc1cnc(N2CCC3(CC2)C(c2ccccc2)CC(=O)N3C)nc1` (stereo not drawn) to `CN(CCC(F)(F)F)c1nc2ccccc2c(=O)[nH]1`, the “Percent Effect” value falls from 8.622% to -5.931%.
